# Source: PubChem BioAssay
# Pf Dd2 growth – Plasmodium falciparum Dd2 growth inhibition | P. falciparum Dd2 growth, SYBR Green, 72 h | Potency, µM (doses to about 28.9 µM), inactives show at the top dose activity, negative = inhibition, hits mostly inhibitors | 120,000 compounds, 4.3% hits | AID 1347417; active means well fitted inhibition curve with a large enough effect;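 further: plate controls were DMSO vehicle for no effect and reference drug for full effect; nearly all actives have a fitted effect of over 65% in size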
#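 Readout: SYBR Green fluorescence, 485 nm excitation, 535 nm emission, after ~16 h lysis at 37C. Before that, Dd2-infected red cells (2.5% hematocrit) grew 72 h with compound, 29 uM top final concentration.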
# Active calls of the source: *; i = inactive; [ ] = another dose, or the depositor's remark. Only a selection was taken, and hits are over-represented in it overall. Potency means the concentration at half of the fitted maximal effect.
SMILES,Pf Dd2 growth
CC1CCN(C(=O)C2CCN(c3nc(-c4ccccc4)nc4c3CCC4)CC2)CC1,1%
O=C(CN1CCSc2ccccc21)N1CCN(c2cccc(Cl)c2)CC1,33%
CCOc1cccc(-c2noc(-c3nc(CC)no3)n2)c1,i
COc1cccc(CN2CCc3nc(N4CCN(C)CC4)ncc3C2)c1,-22%
COc1cc2c(C(=O)N3CCN(c4cccc(C(F)(F)F)c4)CC3)cn(CC(C)C)c(=O)c2cc1OC,8.9µM*
COc1ccc(OCC(=O)NCc2ccc3c(c2)CCN3C(=O)c2ccccc2)cc1,-4%
Nc1nc(C2CC(N)C2)cc(N2CCC(C(=O)NCc3ccccn3)CC2)n1 (stereo not given),-22%
COc1ccc(-c2ccc3ncc(Nc4cccc(F)c4)n3n2)cn1,i
O=C(Cn1cccc1-c1nc(-c2ccc(F)cc2)no1)Nc1cccc(F)c1,-4%
COc1ccc(-c2noc(N3CCC(C(=O)Nc4ccc(F)cc4Cl)CC3)n2)cc1,38%
O=C1NCc2ccccc2CC12CCN(Cc1ccc([N+](=O)[O-])cc1)C2 (stereo not given),-1%
COc1ccc(-n2cc(CN3CCC(O)CC3)c(-c3cccc(F)c3)n2)cc1,13µM*
CC1=C[C@@H](CNC(=O)Cn2cnnn2)[C@H](C(C)C)C[C@H]1Cc1nc2ccccc2n1C,10µM*
O=C(NCCN1CCCCC1)c1ccc(Cn2c(SCc3ccccc3)nc3cccnc32)cc1,5µM*
O=C(NCC1Cn2cccc2CN1Cc1ccccc1)c1n[nH]c2ccccc12 (stereo not given),13µM*
COCC(=O)N1CCOC[C@H](Oc2cnccn2)C1,30%[44.1 µM]
Cc1cc(C)cc(-c2ccc(CN)cc2)c1,11µM*
COc1ccc(CNC(=O)C[C@@H]2CCNC[C@@H]2Cc2cc(-c3ccc(OC)cc3)on2)cc1,-2%
COCCNC(=O)c1nc2c(o1)CCN(Cc1ccc(OC)cc1)CC2,-16%[44.1 µM]
O=C(OCc1ccccc1)N1CCOCC12CCN(Cc1ccc3[nH]ccc3c1)CC2,7.1µM*
c1ccc(-c2nc(-c3cnccn3)no2)c(OC2CNC2)c1,-16%
Cc1nccn1CCC(NC(=O)c1cn(CCN)nn1)c1ccccc1 (stereo not given),-13%
O=C(c1ccc2[nH]ccc2c1)N1CC[C@@H]2COCCN(Cc3cccnc3)[C@@H]2C1,4%
COc1cccc(N2C(=O)NC(=NC3CCCCC3)C23CCN([S+](C)(=O)[O-])C3)c1 (stereo not given),9%
Cc1ccccc1NC(=O)Cn1c(-c2ccc(F)cc2)nc(C)c(CCO)c1=O,i
SMILES,Pf Dd2 growth
O=C1NCCOCCN(C(=O)Cc2cccc(F)c2)[C@H]2CCC[C@@H]12,40%
COc1ccc(-c2n[nH]c3c2CC(=O)N(Cc2ccccn2)C3)cn1,7%[44.1 µM]
COc1ccc(-c2cnc([C@@H]3COCCN3Cc3ccc(NC(C)=O)cc3)[nH]2)cc1,i
COc1ccc(OC)c(NC(=O)c2oc3c(c2C)-c2nn(Cc4ccc(Cl)cc4)cc2CC3)c1,10µM*
CCc1noc(-c2cn(C3CCN(C(=O)c4ccc[nH]4)CC3)nn2)n1,i
CCc1ccc(CNC(=O)c2nn(-c3ccc(C)cc3)c(=O)c3c2c2ccccc2n3C)cc1,3%
Cn1c2c(c3ccccc31)CN(C(=O)Nc1ccccc1F)CC2,11µM*
COc1cccc(N2C(=O)NC(=NC3CCCC3)C23CCN(C(=O)c2ccccc2)C3)c1 (stereo not given),-21%
CCN(C(=O)C1CCN(S(=O)(=O)c2ccc3c(c2)CCCN3C(C)=O)CC1)c1cccc(C)c1,13µM*
Cc1cccc(NC(=O)Cn2c(-c3ccc(F)cc3)nc(C)c(CCO)c2=O)c1C,i
COc1ccc(-c2cc(C[C@H]3CNCC[C@H]3CC(=O)N(C)Cc3ccccc3)no2)cc1,10µM*
CCN(CC)S(=O)(=O)c1ccc(NC(=O)[C@H](CSCc2ccccc2)N2Cc3ccccc3C2=O)cc1,5µM*
COc1ccc(-c2ccnc3nc(C4CC4)nn23)c(F)c1,i
CSc1ccc(/C=C/c2nc3ccccc3n2S(=O)(=O)c2cccc(Cl)c2)cc1,i
Cc1cc(C(=O)N2CCN(C(=O)N3CC4CC(C3)[C@H]3CCCC(=O)N3C4)CC2)n(C)n1 (stereo not given in full),18%
Cc1ccc(S(=O)(=O)N2CCC(CC(=O)NCc3ccccc3)C2)cc1F (stereo not given),i
CCCCC(=O)OC1=C(C(=O)c2ccccc2)N(CC)S(=O)(=O)c2ccccc21,1%
CC(C)NC(=O)N(C1CCOCC1)C1CN(S(=O)(=O)Cc2ccccc2F)C1,-29%
CC(=O)Nc1ccc(CN2CCC3(CC2)CC(c2cccc(C(F)(F)F)c2)=NO3)cc1,10µM*
CCc1nc2c(c(-c3ccc(Cl)cc3)n1)CN(Cc1ccc(N(C)C)cc1)CC2,8.9µM*
O=C(NCCCN1CCOCC1)c1ccc2c(c1)N(Cc1ccccc1)C(=O)c1ccccc1S2,i
CCCOC(=O)c1ccc(Nc2c(C(=O)OCC)cnc3c(C)cc(Cl)cc23)cc1,-24%
CCOC(=O)C1CCCN(C(=O)C2CC(c3ccccc3)CN(C(=O)c3cccc(F)c3)C2)C1 (stereo not given),i
COc1ccc(NC(=O)Cn2nnc3sc4c(c3c2=O)CCC(C)C4)c(OC)c1 (stereo not given),19%
CCOc1ccccc1CNC(=O)CSc1nnc(C)c2c(C)n(-c3ccccc3)nc12,-4%
SMILES,Pf Dd2 growth
Cc1ccc(C(=O)NC2CCN(c3cc(-c4cccs4)[nH]n3)C2)cc1F (stereo not given),i
COc1ccccc1C(=O)NC[C@H]1Cn2c(-c3ccc(Cl)cc3)cnc2CO1,11µM*
C/C=C/CC(=O)N1CCC2(CCN(Cc3cccc(F)c3)CC2)C(CO)C1 (stereo not given),-20%
Cc1ccccc1Cn1c2ccccc2c2cnn(CC(=O)N3CCC(C)CC3)c(=O)c21,i
CCCCc1nn(CC(=O)NCC2Cc3ccccc3CN2C)c(=O)n1CC (stereo not given),1%
O=C(CCc1ccccc1)N1CCC2(CC1)CC(O)CCO2 (stereo not given),0%
COc1ccc(Cl)cc1C(=O)N1CCCN(c2cc(-c3ccc(Br)cc3)[nH]n2)CC1,-21%
Cn1ccnc1C(=O)N1CCCC(c2noc(COc3ccccc3F)n2)C1 (stereo not given),-13%
Cc1ccccc1-c1cnc2[nH]cc(CC(=O)NCc3cccnc3)c2c1,-15%[44.1 µM]
CCOC(=O)c1ccc2c(c1)N(Cc1ccccc1)C(=O)c1ccccc1S2,-13%
CC(C)[C@]1(O)CN(S(=O)(=O)c2ccc3c(c2)CCC(=O)N3)C[C@H]1C,-2%
COc1ccc(C2Nc3ccccc3-c3cc(C)nn32)cc1OC (stereo not given),8%
CCOC(=O)C1(Cc2ccc(F)cc2)CCCN(C(=O)c2ccco2)C1 (stereo not given),i
O=C(NC[C@H]1Cn2ccnc2CO1)c1ccccc1,21%[44.1 µM]
COc1ccc(CCCN2C(=O)O[C@@H]3CN(S(=O)(=O)N(C)C)C[C@@H]32)cc1,-21%
Cc1nc(-c2c3n(c(=O)n(CC(=O)NCc4ccc(Cl)cc4)c2=O)CCCCC3)no1,23%
C[S+](=O)([O-])N1Cc2ccccc2CC12CN(C(=O)Nc1ccccc1)C2,-22%
CC(=O)NC1(C)CCN(Cc2ccc(-c3ccccc3OCc3ccccc3)cc2)C1 (stereo not given),13µM*
O=C(c1csc(N2CCN(c3ccccc3)CC2)n1)N1CCN(C2CCCCC2)CC1,i
CC(C)(C)NC(=O)N1CCC2(CC1)C(=O)N(CC(=O)NCC1CCCO1)CN2c1ccccc1 (stereo not given),i
O=C(Cc1cccc(F)c1)Nc1ccc(-c2nnc3n2CCCC3)cc1,-18%
COc1ccc(CNC(=O)N2CCC(c3noc(-c4cccnc4)n3)C2)cc1 (stereo not given),i[5.79 µM]
